10 compounds from PubChem BioAssay (NCI) can be followed below.

Test systems include HCT-15 colon; HT29 colon; SNB-75 CNS; SNB-19 CNS; U251 CNS; PC-3 prostate; SK-MEL-5 melanoma; LOX IMVI melanoma; SK-MEL-28 melanoma; SK-MEL-2 melanoma; EKVX NSCLC; SN12C renal; UO-31 renal; TK-10 renal; ACHN renal; CAKI-1 renal; A498 renal; CCRF-CEM leukemia; MOLT-4 leukemia; UACC-62 melanoma.
Test in all cases: NCI-60 one-dose screen, 48 h (100 = growth as untreated, 0 = no growth, -100 = all killed)
Settings in all cases: 10 µM

About 83,000 compounds went through this panel and 20% of them were active in at least one assay; those are over-represented in the sample as a whole.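 Assay: single dose, 48 h. Readout: percent growth (0 = no net growth; negative = cell death). Active: <10.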 Unmarked numbers belong to inactive results. Activity calls are given as the source filed them.

As to `C[C@H]1[C@H](C)CC[C@]2(COC(=O)CCC(=O)NCC#CCN3CCNCC3)CC[C@]3(C)C(=CC[C@@H]4[C@@]5(C)CCCNC(C)(C)[C@@H]5CC[C@]43C)[C@H]12`, the growth in the assay on HCT-15 colon was 16.1%; with HT29 colon, -21% (active); in the assay with SNB-75 CNS, 82.2%; in the assay on SNB-19 CNS it was 60%; in the assay with U251 CNS, 14.7%; in the assay on PC-3 prostate it was 17.8%. Moreover, the growth in the assay with SK-MEL-5 melanoma is 9.74% (active); in the assay with LOX IMVI melanoma, 1.63% (active); in the assay with SK-MEL-28 melanoma, -26.5% (active); in the assay on SK-MEL-2 melanoma, 96.3%; in the assay with EKVX NSCLC, 73.4%; in the assay with SN12C renal it was 64.9%. Also, the growth is 42.9% in the assay on UO-31 renal; 70.9% in the assay with TK-10 renal; 59.4% with ACHN renal; 49.1% in the assay on CAKI-1 renal; 111% in the assay with A498 renal; 12.5% in the assay with CCRF-CEM leukemia.
In the case of `Cn1cc(-c2cc(N)n3nc(-c4c[nH]c5ccc(Br)cc45)cc3n2)c2cccnc21`, the growth was -77% (active) with HCT-15 colon; -81.7% (active) in the assay with HT29 colon; -73.1% (active) in the assay on SNB-75 CNS; -83.5% (active) in the assay on SNB-19 CNS; -83.9% (active) in the assay on U251 CNS; -45.9% (active) in the assay with PC-3 prostate. Besides, the growth is -98.3% (active) in the assay with SK-MEL-5 melanoma; -95.6% (active) in the assay on LOX IMVI melanoma; -95.8% (active) with SK-MEL-28 melanoma; -56.4% (active) with SK-MEL-2 melanoma; -86.7% (active) with EKVX NSCLC; -78.8% (active) in the assay on UO-31 renal. For the same compound, the growth with TK-10 renal is -85.9% (active); with ACHN renal it was -98.9% (active); in the assay with CAKI-1 renal, -60.7% (active); in the assay on A498 renal, -85.9% (active); in the assay with CCRF-CEM leukemia, -19.1% (active); in the assay on MOLT-4 leukemia, -23.8% (active).
With `N#Cc1ccc(-c2nn(-c3ccc(C(=O)O)cc3)cc2CNc2cc(Cl)cc(Cl)c2)cc1`, the growth in the assay with HCT-15 colon was 25.6%; with HT29 colon it was 39.7%; in the assay on SNB-75 CNS it was 78.5%; with SNB-19 CNS, 55.8%; in the assay on U251 CNS, 32.8%; in the assay with PC-3 prostate, 33.6%. The growth with SK-MEL-5 melanoma is 23.9%; in the assay with LOX IMVI melanoma, 7.12% (active); in the assay on SK-MEL-28 melanoma it was 18.1%; with SK-MEL-2 melanoma, 81.7%; with EKVX NSCLC, 63.3%; in the assay on SN12C renal, 50.9%. In addition, the growth with UO-31 renal is 33.2%; with TK-10 renal, 111%; in the assay with ACHN renal, 55.3%; with CAKI-1 renal, 63%; in the assay on A498 renal, 103%; in the assay with CCRF-CEM leukemia, 13.7%. Besides, the growth with MOLT-4 leukemia is 15.8%.
Regarding `COc1ccc(C(=O)/C=C/c2ccc(Cl)c(C(F)(F)F)c2)cc1S(N)(=O)=O`, the growth was -99.9% (active) with HCT-15 colon; -76.9% (active) in the assay with HT29 colon; -33.7% (active) in the assay with SNB-75 CNS; -100% (active) in the assay on SNB-19 CNS; -68.7% (active) in the assay on U251 CNS; -48.2% (active) in the assay with PC-3 prostate. The growth in the assay with SK-MEL-5 melanoma is -89.4% (active); in the assay on LOX IMVI melanoma, -91.4% (active); in the assay with SK-MEL-28 melanoma it was -100% (active); in the assay on SK-MEL-2 melanoma it was -83.1% (active); in the assay with EKVX NSCLC, -98.2% (active); in the assay with SN12C renal, -100% (active). Further, the growth with UO-31 renal was -99.6% (active); in the assay with TK-10 renal, -96.3% (active); in the assay with ACHN renal, -100% (active); in the assay on CAKI-1 renal, -100% (active); with A498 renal it was -30.3% (active); in the assay on CCRF-CEM leukemia, 4.6% (active). In addition, the growth with MOLT-4 leukemia was 8.09% (active).
Take `COc1cccc(C(N)=Nc2ccc(OCCCCCCn3cncn3)cc2)c1`: the growth was 16.8% with HCT-15 colon; -27.9% (active) with HT29 colon; 54.4% in the assay on SNB-75 CNS; 37.6% in the assay on SNB-19 CNS; 10.3% in the assay with U251 CNS; 34.4% with PC-3 prostate. In addition, the growth with UACC-62 melanoma is 36.4%; with LOX IMVI melanoma it was 36%; in the assay on SK-MEL-28 melanoma, 51.4%; in the assay with SK-MEL-2 melanoma, 27.3%; with EKVX NSCLC it was 42%; in the assay with SN12C renal it was 30.2%. Moreover, the growth with UO-31 renal was 45.4%; in the assay on TK-10 renal, 64.3%; with ACHN renal, 45%; in the assay with CAKI-1 renal it was 39.1%; in the assay with A498 renal, 113%; in the assay with CCRF-CEM leukemia it was 10.4%.
Take `Cc1ccc2nc(COc3ccc(C(=O)NNC(=S)NCCc4ccccc4)cc3)[nH]c2c1`: the growth in the assay on HCT-15 colon is 100%; in the assay with HT29 colon it was 112%; in the assay on SNB-75 CNS it was 120%; with SNB-19 CNS it was -16.6% (active); with U251 CNS it was 24%; in the assay on PC-3 prostate, 81.4%. In addition, the growth in the assay on SK-MEL-5 melanoma was 89%; in the assay with LOX IMVI melanoma, 79.9%; with SK-MEL-28 melanoma, 92.9%; with SK-MEL-2 melanoma, 81.7%; in the assay on EKVX NSCLC, 95%; in the assay on SN12C renal, 77.3%. Also, the growth with TK-10 renal is 111%; with ACHN renal, 101%; in the assay with CAKI-1 renal, 96.2%; in the assay with A498 renal it was 134%; in the assay with CCRF-CEM leukemia it was 98.3%; with MOLT-4 leukemia, 96.1%.
For the compound `COc1cc(/C=C/C(=O)c2ccc(NC(=O)CSc3nnc(-c4c[nH]c5ccccc45)n3-c3ccccc3)cc2)cc(OC)c1OC`, the growth in the assay on HCT-15 colon was 23.5%; with HT29 colon it was 51%; in the assay with SNB-75 CNS, 94.9%; with SNB-19 CNS, 68.9%; in the assay on U251 CNS it was 18.7%; in the assay on PC-3 prostate it was 65.6%. Also, the growth with SK-MEL-5 melanoma was 90.2%; in the assay with LOX IMVI melanoma, 4.61% (active); with SK-MEL-28 melanoma, 104%; in the assay with SK-MEL-2 melanoma, 99.9%; in the assay with EKVX NSCLC it was 90.6%; in the assay with SN12C renal, 74.2%. Moreover, the growth is 75% in the assay on UO-31 renal; 117% in the assay on TK-10 renal; 89.3% in the assay with ACHN renal; 95.7% with CAKI-1 renal; 138% in the assay on A498 renal; 60.5% with CCRF-CEM leukemia. For the same compound, the growth in the assay with MOLT-4 leukemia was 41.5%.
On to `CN1C(=O)/C(=C/c2ccc3ncsc3c2)NC1=NC12CC3CC(CC(O)(C3)C1)C2`, for which the growth with HCT-15 colon was -7.12% (active); in the assay with HT29 colon, 3.87% (active); in the assay on SNB-75 CNS, 25.9%; with SNB-19 CNS it was 16.3%; in the assay on U251 CNS, 16.4%; in the assay with PC-3 prostate, 16.8%. The growth is -90.7% (active) in the assay on SK-MEL-5 melanoma; -52.8% (active) in the assay with LOX IMVI melanoma; -18.4% (active) with SK-MEL-28 melanoma; -82.3% (active) in the assay on SK-MEL-2 melanoma; 12.3% in the assay on EKVX NSCLC; 4.63% (active) with SN12C renal. Moreover, the growth is -0.057% (active) with UO-31 renal; 39.2% in the assay on TK-10 renal; 0.736% (active) in the assay on ACHN renal; 8.2% (active) with CAKI-1 renal; -10.5% (active) with A498 renal; 5.06% (active) with CCRF-CEM leukemia. For the same compound, in the assay on MOLT-4 leukemia, the growth is 4.59% (active).
As to `C=CC(=O)Nc1ccc(C(=O)/C=C/c2ccc(N(C)CCF)cc2)c(O)c1`, the growth in the assay with HCT-15 colon is -52% (active); in the assay on HT29 colon it was -61.4% (active); in the assay with SNB-75 CNS, -8.38% (active); in the assay with SNB-19 CNS it was -15.6% (active); in the assay with U251 CNS it was -94.7% (active); with PC-3 prostate, 6.54% (active). Further, the growth is -90.7% (active) in the assay on SK-MEL-5 melanoma; -81% (active) in the assay on LOX IMVI melanoma; -77.8% (active) in the assay with SK-MEL-28 melanoma; -53.4% (active) in the assay on SK-MEL-2 melanoma; -25% (active) in the assay with EKVX NSCLC; -60.2% (active) in the assay on SN12C renal. The growth in the assay with UO-31 renal is -96.6% (active); with TK-10 renal, -23.7% (active); in the assay on ACHN renal, -68.6% (active); with CAKI-1 renal, -90.8% (active); with A498 renal, 17.5%; in the assay on CCRF-CEM leukemia, 13.1%. Besides, the growth in the assay on MOLT-4 leukemia was -3.17% (active).
In the case of `COc1ccc(-c2cc(C(=O)N=Nc3c(O)[nH]c4ccc(F)cc34)c3ccccc3n2)cc1`, the growth with HCT-15 colon was 21.5%; with HT29 colon it was 61.9%; in the assay on SNB-75 CNS it was 84.6%; in the assay with SNB-19 CNS, 44.1%; in the assay on U251 CNS, 7.34% (active); in the assay on PC-3 prostate, 76.6%. Moreover, the growth in the assay with SK-MEL-5 melanoma was 72.4%; in the assay with LOX IMVI melanoma, 24.1%; with SK-MEL-28 melanoma, 81.1%; in the assay with SK-MEL-2 melanoma, 128%; in the assay on EKVX NSCLC it was 86.4%; in the assay on SN12C renal, 65.5%. Besides, the growth with UO-31 renal is 67.6%; in the assay on TK-10 renal, 120%; in the assay with ACHN renal, 68.1%; in the assay with CAKI-1 renal it was 87.8%; in the assay on A498 renal it was 128%; in the assay with CCRF-CEM leukemia it was 44.2%. Moreover, in the assay with MOLT-4 leukemia, the growth is 21.9%.
